Records with an inconclusive call do not appear. Activity calls are given as the source filed them. The calls were made as follows, unless noted: active = hit-call score of the fitted dose curve at least 0.9, where 1 is the maximum; inactive = score below 0.9.

Test [1] concerns the target human Retinoid X Receptor beta (RXRb), RXRB (gene 6257) (UniProt P28702). Nature of the test: ATG_RXRb_TRANS: Attagene TRANS-FACTORIAL HepG2 Assay for human Retinoid X Receptor beta (RXRb) (AID 2283013; active = hit-call score of the fitted dose curve at least 0.9, where 1 is the maximum). The essentials:
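Readout is reporter transcript induction after 24 h dosing. It is measured by RT-PCR of total RNA followed by fluorescent capillary electrophoresis. HepG2 liver cells carry transfected multiple reporter units driven by an exogenous RXRb-Gal4 fusion; activity is relative to DMSO.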

Read-out in test [2]: E-selectin (Homo sapiens) (UniProt P16581)
In words: BSK_3C_Eselectin: BioMAP Diversity Plus: 3C Assay for Eselectin Biomarker Activity (AID 2283015).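 As to outcome: cell surface E-selectin protein quantified by ELISA 24 h after dosing.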 To be noted: primary human endothelial cells (HUVEC); actives raise or lower the signal. The essentials: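 Primary human umbilical vein endothelial cells (3C system) were dosed with chemical and cell-surface E-selectin measured by ELISA 24 h later. Bidirectional curve fitting used DMSO as negative control and baseline.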

Read-out in test [3]: Interleukin-1 alpha (IL1a), IL1A (gene 3552)
In words: BSK_BE3C_IL1a: BioMAP Diversity Plus: BE3C Assay for Interleukin-1 alpha (IL1a) Biomarker Activity (AID 2283016). To be noted: primary human bronchial epithelial cells; actives raise or lower the signal. The essentials: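 IL-1a measured by ELISA after 24 h treatment of human primary bronchial epithelial cells, with gain or loss of signal fitted versus DMSO. Parallel cultures stained with SRB gauge overt cytotoxicity.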

Read-out in test [4]: Monocyte Chemoattractant Protein-1 (MCP1), CCL2 (gene 6347)
In words: BSK_3C_MCP1: BioMAP Diversity Plus: 3C Assay for Monocyte Chemoattractant Protein-1 (MCP1) Biomarker Activity (AID 2283017). As to conditions: primary human endothelial cells (HUVEC); actives raise or lower the signal. The essentials:
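Primary human umbilical vein endothelial cells (3C system) were exposed to test chemical for 24 h, after which MCP-1 was quantified by ELISA. Activity was fitted bidirectionally against DMSO as negative control and baseline.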

Read-out in test [5]: Monocyte Chemoattractant Protein-1 (MCP1), CCL2 (gene 6347)
In words: BSK_4H_MCP1: BioMAP Diversity Plus: 4H Assay for Monocyte Chemoattractant Protein-1 (MCP1) Biomarker Activity (AID 2283018). As to conditions: primary human endothelial cells (HUVEC); actives raise or lower the signal. The essentials:
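ELISA of MCP-1 (CCL2) 24 h after chemical dosing of HUVEC in the BioMAP 4H system. Gain or loss versus DMSO fitted; parallel SRB staining (560 nm) tracked overt cytotoxicity.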

Read-out in test [6]: Human Leukocyte Antigen - DR isotype (HLADR), HLA-DRA (gene 3122)
Nature of the test: BSK_3C_HLADR: BioMAP Diversity Plus: 3C Assay for Human Leukocyte Antigen - DR isotype (HLADR) Biomarker Activity (AID 2283019). As to conditions: primary human endothelial cells (HUVEC); actives raise or lower the signal. The essentials:
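Primary human umbilical vein endothelial cells (3C system) were dosed with compound and cell-surface HLA-DR was quantified by ELISA at 24 h. Activity was fitted bidirectionally against DMSO as negative control and baseline.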

Read-out in test [7]: Interleukin-8 (IL8), CXCL8 (gene 3576)
Nature of the test: BSK_3C_IL8: BioMAP Diversity Plus: 3C Assay for Interleukin-8 (IL8) Biomarker Activity (AID 2283020). To be noted: primary human endothelial cells (HUVEC); actives raise or lower the signal. The essentials:
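IL-8 was measured by ELISA in HUVEC cultures 24 h after chemical dosing, with gain or loss of signal fitted relative to DMSO. Parallel SRB total-protein staining tracked overt cytotoxicity.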

Read-out in test [8]: Monokine induced gamma interferon (MIG), CXCL9 (gene 4283)
Nature of the test: BSK_3C_MIG: BioMAP Diversity Plus: 3C Assay for Monokine induced gamma interferon (MIG) Biomarker Activity (AID 2283021).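 As to AC50: MIG protein level measured by immunoassay in the treated endothelial cultures.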 As to conditions: primary human endothelial cells (HUVEC); actives raise or lower the signal. The essentials: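 ELISA measurement of MIG in human umbilical vein endothelial cells 24 h after treatment. Cytotoxicity tracked by SRB staining in parallel cultures; gain or loss of signal fitted relative to DMSO.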

Test [9] concerns the target human Vitamin D Receptor (VDR), VDR (gene 7421) (UniProt P11473). In words: ATG_VDR_TRANS: Attagene TRANS-FACTORIAL HepG2 Assay for human Vitamin D Receptor (VDR) (AID 2283022; active = hit-call score of the fitted dose curve at least 0.9, where 1 is the maximum). The essentials: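 HepG2 cells were transiently transfected with multiple GAL4-UAS reporter units, so signal reflects exogenous chimeric receptor-Gal4 activity. After 24 h compound exposure, reporter mRNA was measured by RT-PCR, fluorescent labelling and capillary electrophoresis, fitted for gain of signal versus DMSO.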

Test [10] can be described thus: BSK_3C_SRB: Viability Assessment in the BioMAP Diversity Plus: 3C Assay (AID 2283023).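 Also: fitted both ways against DMSO so a hit may be signal rise or drop.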 As to conditions: primary human endothelial cells (HUVEC). The essentials:
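Primary human umbilical vein endothelial cells in the 3C system were read 24 h after compound dosing. Total protein was stained with 0.1% sulforhodamine B after 10% TCA fixation and read at 560 nm, with bidirectional fitting against DMSO as baseline.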

Read-out in test [11]: Matrix Metallopeptidase 1 (MMP1), MMP1 (gene 4312)
In words: BSK_BE3C_MMP1: BioMAP Diversity Plus: BE3C Assay for Matrix Metallopeptidase 1 (MMP1) Biomarker Activity (AID 2283024). As to conditions: primary human bronchial epithelial cells; actives raise or lower the signal. The essentials: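 ELISA measurement of MMP-1 after 24 h compound exposure of primary human bronchial epithelial cells. Changes in either direction fitted relative to DMSO; parallel SRB staining checked overt cytotoxicity.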

A short description of test [12]: BSK_3C_Vis: BioMAP Diversity Plus: 3C Assay for Morphology Visualization (AID 2283025).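 Also: fitted both ways so gain or loss versus DMSO counts.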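 As to AC50: light microscopy image of cell morphology used as background control.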 As to conditions: primary human endothelial cells (HUVEC). The essentials: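 Light-microscopy visualization of HUVEC cultures at 24 h post-treatment, with DMSO as baseline for bidirectional fitting.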
Read-out in test [13]: Pselectin, SELP (gene 6403)
In words: BSK_4H_Pselectin: BioMAP Diversity Plus: 4H Assay for Pselectin Biomarker Activity (AID 2283026). As to conditions: primary human endothelial cells (HUVEC); actives raise or lower the signal. The essentials:
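ELISA of surface P-selectin on HUVEC, 24 h after dosing, with parallel SRB staining (0.1% after 10% TCA fixation, 560 nm) for overt cytotoxicity. Activity fitted in both directions relative to DMSO.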

Test [14] is described as follows: BSK_4H_SRB: Viability Assessment in the BioMAP Diversity Plus: 4H Assay (AID 2283027).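 Also: cells exposed to compound for 24 h before staining.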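 As to AC50: curves fitted both ways versus DMSO so AC50 may be loss or gain.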 As to conditions: primary human endothelial cells (HUVEC). The essentials:
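Cytotoxicity read-out in primary human endothelial cells: after 24 h compound exposure, cells were TCA-fixed (10%), stained with 0.1% SRB and absorbance taken at 560 nm. Values fitted in both directions relative to DMSO.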

A short description of test [15]: BSK_BE3C_SRB: Viability Assessment in the BioMAP Diversity Plus: BE3C Assay (AID 2283028).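 As to AC50: fitted both ways so AC50 may mark signal gain or loss versus DMSO.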 As to conditions: primary human bronchial epithelial cells. The essentials:
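Human primary bronchial epithelial cells were exposed to test chemicals for 24 h. Total protein in parallel cultures was then measured by staining with 0.1% sulforhodamine B after 10% TCA fixation, with absorbance read at 560 nm. Activity was fitted bidirectionally against DMSO.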

Read-out in test [16]: Thrombomodulin, THBD (gene 7056)
In words: BSK_3C_Thrombomodulin: BioMAP Diversity Plus: 3C Assay for Thrombomodulin Biomarker Activity (AID 2283029). To be noted: primary human endothelial cells (HUVEC); actives raise or lower the signal. The essentials: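 ELISA measurement of thrombomodulin on HUVEC surface 24 h after chemical dosing; activity fitted in both directions relative to DMSO vehicle.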

Read-out in test [17]: Urokinase-type plasminogen activator receptor (uPAR), PLAUR (gene 5329)
Nature of the test: BSK_4H_uPAR: BioMAP Diversity Plus: 4H Assay for Urokinase-type plasminogen activator receptor (uPAR) Biomarker Activity (AID 2283030). To be noted: primary human endothelial cells (HUVEC); actives raise or lower the signal. The essentials:
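Primary human umbilical vein endothelial cells were exposed to chemical for 24 h before cell-surface uPAR was quantified by ELISA. Activity was fitted bidirectionally against the DMSO negative control baseline.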

Read-out in test [18]: Vascular endothelial growth factor receptor 2 (Homo sapiens) (UniProt P35968)
Nature of the test: BSK_4H_VEGFRII: BioMAP Diversity Plus: 4H Assay for Vascular endothelial growth factor receptor 2 (VEGFR2) Biomarker Activity (AID 2283031).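 As to AC50: cell-surface VEGFR2 protein level quantified by ELISA.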 To be noted: primary human endothelial cells (HUVEC); actives raise or lower the signal. The essentials: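 Primary human umbilical vein endothelial cells in the BioMAP 4H system were dosed with test chemical, and 24 h later VEGFRII was measured by ELISA. Activity was fitted bidirectionally against DMSO as negative control and baseline.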

Read-out in test [19]: Human Leukocyte Antigen - DR isotype (HLADR), HLA-DRA (gene 3122)
Nature of the test: BSK_BE3C_HLADR: BioMAP Diversity Plus: BE3C Assay for Human Leukocyte Antigen - DR isotype (HLADR) Biomarker Activity (AID 2283032). As to conditions: primary human bronchial epithelial cells; actives raise or lower the signal. The essentials:
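Cell-surface HLA-DR ELISA readout at 24 h after dosing in the BE3C primary human lung bronchial epithelial system; gain or loss of signal against DMSO, with parallel sulforhodamine B staining of total protein for overt cytotoxicity.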

Test [20] has as its target human Thyroid Receptor alpha (THRa1), THRA (gene 7067) (UniProt P10827). In words: ATG_THRa1_TRANS: Attagene TRANS-FACTORIAL HepG2 Assay for human Thyroid Receptor alpha (THRa1) (AID 2283014; active = hit-call score of the fitted dose curve at least 0.9, where 1 is the maximum). The essentials: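 HepG2 cells transiently transfected with multiplexed GAL4-UAS reporter units for exogenous chimeric THRa1-Gal4; reporter mRNA measured 24 h after dosing by RT-PCR, 6-FAM labelling, HpaI digestion and capillary electrophoresis. Gain-of-signal fitted versus DMSO baseline.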

human Vitamin D Receptor (VDR), VDR (gene 7421), sequence (P11473 whole entry, looked up, the tested form may be a part): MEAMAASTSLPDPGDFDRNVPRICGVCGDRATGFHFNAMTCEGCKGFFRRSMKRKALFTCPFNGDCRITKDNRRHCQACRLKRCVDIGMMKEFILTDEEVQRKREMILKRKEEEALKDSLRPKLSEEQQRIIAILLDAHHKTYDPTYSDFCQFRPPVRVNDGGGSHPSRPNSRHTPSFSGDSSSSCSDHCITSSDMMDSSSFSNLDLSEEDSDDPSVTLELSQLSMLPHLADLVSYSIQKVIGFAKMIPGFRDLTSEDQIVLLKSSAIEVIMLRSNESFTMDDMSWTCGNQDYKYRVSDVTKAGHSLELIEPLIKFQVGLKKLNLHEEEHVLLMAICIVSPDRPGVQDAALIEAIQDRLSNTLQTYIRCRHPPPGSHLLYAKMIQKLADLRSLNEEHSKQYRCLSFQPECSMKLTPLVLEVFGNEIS
E-selectin (Homo sapiens), sequence (P16581 whole entry, looked up): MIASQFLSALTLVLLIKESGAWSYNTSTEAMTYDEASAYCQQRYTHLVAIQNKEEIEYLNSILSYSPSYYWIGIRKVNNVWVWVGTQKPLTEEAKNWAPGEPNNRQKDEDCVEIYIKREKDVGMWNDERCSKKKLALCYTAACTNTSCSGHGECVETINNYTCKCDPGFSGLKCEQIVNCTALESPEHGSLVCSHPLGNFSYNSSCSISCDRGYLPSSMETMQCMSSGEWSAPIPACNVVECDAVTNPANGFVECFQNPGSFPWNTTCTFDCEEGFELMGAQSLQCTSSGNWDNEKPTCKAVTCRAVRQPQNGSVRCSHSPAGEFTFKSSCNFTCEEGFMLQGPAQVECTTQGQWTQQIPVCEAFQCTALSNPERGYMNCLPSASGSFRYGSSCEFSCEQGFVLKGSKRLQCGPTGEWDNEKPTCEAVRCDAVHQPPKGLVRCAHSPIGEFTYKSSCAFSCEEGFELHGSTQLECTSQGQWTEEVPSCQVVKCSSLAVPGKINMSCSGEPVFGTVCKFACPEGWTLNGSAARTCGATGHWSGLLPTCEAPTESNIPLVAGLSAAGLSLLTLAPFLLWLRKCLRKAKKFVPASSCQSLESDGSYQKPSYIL
human Thyroid Receptor alpha (THRa1), THRA (gene 7067), sequence (P10827 whole entry, looked up, the tested form may be a part): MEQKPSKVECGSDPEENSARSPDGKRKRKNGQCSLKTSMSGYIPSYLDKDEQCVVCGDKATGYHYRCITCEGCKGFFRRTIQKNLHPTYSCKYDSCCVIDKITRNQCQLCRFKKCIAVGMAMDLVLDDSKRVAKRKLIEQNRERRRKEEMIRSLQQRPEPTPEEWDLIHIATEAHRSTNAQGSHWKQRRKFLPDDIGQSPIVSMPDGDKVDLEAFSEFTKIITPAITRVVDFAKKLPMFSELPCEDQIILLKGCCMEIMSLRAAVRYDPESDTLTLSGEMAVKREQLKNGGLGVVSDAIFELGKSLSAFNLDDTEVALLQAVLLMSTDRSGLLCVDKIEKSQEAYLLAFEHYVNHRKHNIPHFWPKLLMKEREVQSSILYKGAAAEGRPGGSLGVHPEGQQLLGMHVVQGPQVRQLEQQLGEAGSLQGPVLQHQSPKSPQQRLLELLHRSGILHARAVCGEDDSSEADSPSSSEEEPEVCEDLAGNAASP
human Retinoid X Receptor beta (RXRb), RXRB (gene 6257), sequence (P28702 whole entry, looked up, the tested form may be a part): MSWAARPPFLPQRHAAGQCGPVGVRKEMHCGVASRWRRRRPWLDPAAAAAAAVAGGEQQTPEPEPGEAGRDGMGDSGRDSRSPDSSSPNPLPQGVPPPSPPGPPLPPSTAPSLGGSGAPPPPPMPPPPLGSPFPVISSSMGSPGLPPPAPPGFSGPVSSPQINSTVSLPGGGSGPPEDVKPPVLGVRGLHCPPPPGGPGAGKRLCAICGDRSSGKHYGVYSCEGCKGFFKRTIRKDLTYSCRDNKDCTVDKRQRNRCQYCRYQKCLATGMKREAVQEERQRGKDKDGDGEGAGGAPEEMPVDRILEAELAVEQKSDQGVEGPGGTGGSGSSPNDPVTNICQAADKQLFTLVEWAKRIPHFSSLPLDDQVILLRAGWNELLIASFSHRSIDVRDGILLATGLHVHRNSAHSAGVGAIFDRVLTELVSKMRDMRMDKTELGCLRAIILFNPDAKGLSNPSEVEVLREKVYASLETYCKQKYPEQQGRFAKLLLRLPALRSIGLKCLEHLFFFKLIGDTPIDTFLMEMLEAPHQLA

Regarding `CC(C)(OO)c1ccccc1`, the outcome in test [1], in test [2], in test [3], in [4], in [5] and in [6] was inactive. The result in test [7], in test [8], in test [9], in test [10], in [11] and in test [12] was inactive. Further, the result in [13], in test [14], in test [15], in test [16], in test [17] and in test [18] was inactive. For the same compound, the outcome in test [19] was inactive.
For `O=C(Nc1ccc2[nH]ccc2c1)c1cc2cc(F)ccc2n1Cc1cccc(F)c1`, the AC50 was 10.9 µM (active) in [2]; 10.3 µM (active) in [3]; 8.53 µM (active) in test [4]; 5.82 µM (active) in test [5]; 7.97 µM (active) in test [6]; 6.43 µM (active) in test [7]. Also, the half-maximal activity concentration (AC50) in test [8] is 10.4 µM (active); in test [10], 8.66 µM (active); in [11], 9.72 µM (active); in test [12], 12.8 µM (active); in test [13], 7.85 µM (active); in test [14], 10 µM (active). For the same compound, the AC50 is 6.76 µM (active) in [15], 9.25 µM (active) in test [17], 8.6 µM (active) in test [18] and 5.82 µM (active) in test [19]. Further, the outcome in test [9] and in [16] was inactive.
In the case of `Clc1nc(Cl)nc(Cl)n1`, the compound was called inactive in test [20] and in test [9].
Turning to `COc1cc2c(cc1OC)[C@@]13CCN4CC5=CCO[C@H]6CC(=O)N2[C@H]1[C@H]6[C@H]5C[C@H]43`, the compound was called inactive in test [20] and in test [9].
With `C(=NC1CCCCC1)=NC1CCCCC1`, the call in [20], in [9] and in [16] was inactive. Moreover, the AC50 is 20 µM (active) in test [2]; 20 µM (active) in test [3]; 3.82 µM (active) in test [5]; 10.2 µM (active) in test [6]; 20 µM (active) in [7]; 28.7 µM (active) in test [8]. In addition, the concentration at half-maximal activity (AC50) in [10] was 8.96 µM (active); in test [11], 36.5 µM (active); in test [12] it was 37.3 µM (active); in test [13] it was 5.42 µM (active); in test [14] it was 5.35 µM (active); in test [15] it was 33.4 µM (active). Besides, the concentration at half-maximal activity (AC50) is 8.81 µM (active) in test [17] and 20 µM (active) in test [19].
`Cc1ccc(N)cc1Cl`: the compound was classed as inactive in test [20] and in [9].
As to `N#CN=C(N)N`, in test [9], the outcome was inactive.
Turning to `c1ccc(N=NNc2ccccc2)cc1`, the concentration at half-maximal activity (AC50) in test [20] is 134 µM (active). The result in [9] was inactive.
On to `COC(=O)Cc1ccccc1`, for which the outcome in [2], in test [3], in test [4], in [5], in test [6] and in [7] was inactive. Also, the outcome in [8], in test [9], in test [10], in test [11], in [13] and in test [14] was inactive. Besides, the result in test [15], in test [17], in test [18] and in test [19] was inactive.
On to `Cn1sc(Cl)cc1=O`, for which the result in [2], in [3], in test [4], in [5], in test [7] and in test [8] was inactive. Moreover, the result in test [10], in [11], in [12], in test [14], in test [15] and in test [17] was inactive. Besides, the result in [18] and in test [19] was inactive. Besides, the AC50 is 29.9 µM (active) in [6] and 9.68 µM (active) in [13].

The term AC50 denotes the concentration at which the activity in the assay is half-maximal.

The values above are taken from PubChem BioAssay (EPA / NIEHS).
